Experimental data reported in PubChem BioAssay (EPA / NIEHS).
Calls of active or inactive are those of the source. How the source made its calls: active means hit-call score of the fitted dose curve at least 0.9, where 1 is the maximum; inactive means score below 0.9.

What was measured:
[1] = molecular target: Bile acid receptor (Homo sapiens) (UniProt Q96RI1); assay: ATG_IR1_CIS: Attagene CIS-FACTORIAL HepG2 Assay for human Nuclear Receptor Subfamily 1 Group H Member 4 (NR1H4), IR1 submotif (AID 2282946); details: IR1 reporter transcription, actives raise or lower the signal
Chain of Bile acid receptor (Homo sapiens) (Q96RI1 whole entry, looked up): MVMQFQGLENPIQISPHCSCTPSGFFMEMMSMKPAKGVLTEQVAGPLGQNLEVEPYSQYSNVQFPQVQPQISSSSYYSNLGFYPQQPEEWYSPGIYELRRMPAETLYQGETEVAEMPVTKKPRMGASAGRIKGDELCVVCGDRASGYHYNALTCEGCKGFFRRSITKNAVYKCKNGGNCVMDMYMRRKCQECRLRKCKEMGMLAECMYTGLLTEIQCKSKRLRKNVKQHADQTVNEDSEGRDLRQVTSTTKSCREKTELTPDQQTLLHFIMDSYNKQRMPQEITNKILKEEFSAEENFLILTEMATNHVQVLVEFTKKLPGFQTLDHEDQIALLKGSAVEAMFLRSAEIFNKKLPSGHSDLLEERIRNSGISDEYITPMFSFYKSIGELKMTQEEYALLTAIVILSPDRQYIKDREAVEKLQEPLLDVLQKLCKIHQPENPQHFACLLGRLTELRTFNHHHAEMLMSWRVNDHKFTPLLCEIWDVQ
Method in brief: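 Readout: reporter transcript levels by RT-PCR with fluorescent capillary electrophoresis, from HepG2 cells transiently transfected with multiplexed cis-regulated reporters and dosed 24 h. Gain- or loss-of-signal fitted versus DMSO negative control.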

[2] = ATG_GRE_CIS: Attagene CIS-FACTORIAL HepG2 Assay for human Glucocorticoid Response Elements (GRE) (AID 2282947); details: HepG2 GRE cis-reporter, Attagene multiplex mRNA; actives raise or lower the signal
Method in brief: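 Cells (HepG2) bearing transfected cis-promoter reporter transcription units were treated with chemical for 24 hours. Reporter mRNA was measured via RT-PCR with capillary electrophoresis, and activity was fitted in both directions relative to DMSO.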

[3] = ATG_ISRE_CIS: Attagene CIS-FACTORIAL HepG2 Assay for human Interferon Regulatory Factor 1 (IRF1) binding to an Interferon-Stimulated Response Element (ISRE) (AID 2282948); details: HepG2 ISRE cis-reporter (Attagene), mRNA transcription readout; actives raise or lower the signal
Method in brief: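 Endogenous transcription factor activity read as reporter transcript abundance via RT-PCR and capillary electrophoresis. HepG2 cells transiently transfected, 24 h chemical exposure. Gain or loss fitted against DMSO baseline.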

[4] = ATG_M_06_CIS: Attagene CIS-FACTORIAL HepG2 Assay for M06 Transcription Factor (Internal Marker) (AID 2282950); details: HepG2 Attagene CIS-FACTORIAL M06 internal marker reporter; actives raise or lower the signal
Method in brief: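 Fluorescence-labelled RT-PCR products from cis-promoter reporter units, cut with HpaI and resolved by capillary electrophoresis, give the signal. Cells are human HepG2, dosed for 24 h. Serves as background control, fitted relative to DMSO.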

[5] = molecular target: Hypoxia-inducible factor 1-alpha (Homo sapiens) (UniProt Q16665); assay: ATG_HIF1a_CIS: Attagene CIS-FACTORIAL HepG2 Assay for human Hypoxia Inducible Factor 1 (HIF1A) (AID 2282951); details: HepG2 Attagene cis-factorial HIF1a reporter transcription; actives raise or lower the signal
Chain of Hypoxia-inducible factor 1-alpha (Homo sapiens) (Q16665 whole entry, looked up): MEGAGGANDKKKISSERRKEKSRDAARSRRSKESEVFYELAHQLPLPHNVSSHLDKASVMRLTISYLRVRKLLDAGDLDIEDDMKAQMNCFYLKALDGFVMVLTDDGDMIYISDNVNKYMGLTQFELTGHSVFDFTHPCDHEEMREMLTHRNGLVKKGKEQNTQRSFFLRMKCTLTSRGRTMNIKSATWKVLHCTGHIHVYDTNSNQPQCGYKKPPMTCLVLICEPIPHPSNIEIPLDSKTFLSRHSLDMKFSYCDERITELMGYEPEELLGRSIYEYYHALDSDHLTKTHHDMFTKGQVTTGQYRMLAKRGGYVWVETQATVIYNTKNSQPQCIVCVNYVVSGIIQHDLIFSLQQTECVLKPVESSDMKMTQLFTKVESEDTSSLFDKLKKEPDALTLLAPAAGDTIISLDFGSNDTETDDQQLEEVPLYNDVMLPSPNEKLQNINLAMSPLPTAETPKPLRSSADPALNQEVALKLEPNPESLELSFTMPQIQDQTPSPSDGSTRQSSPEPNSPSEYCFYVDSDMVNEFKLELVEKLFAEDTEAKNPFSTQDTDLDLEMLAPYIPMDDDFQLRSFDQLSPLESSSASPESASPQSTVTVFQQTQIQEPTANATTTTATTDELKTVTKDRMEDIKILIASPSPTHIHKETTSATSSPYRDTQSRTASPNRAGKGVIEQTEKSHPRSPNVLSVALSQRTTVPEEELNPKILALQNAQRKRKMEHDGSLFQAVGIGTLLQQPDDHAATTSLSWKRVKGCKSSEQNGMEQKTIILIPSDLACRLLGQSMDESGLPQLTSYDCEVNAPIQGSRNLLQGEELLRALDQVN
Method in brief: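 RT-PCR/capillary electrophoresis fluorescence readout of reporter transcripts from endogenous-TF-driven cis elements in transfected HepG2 cells, 24 h exposure; activity fitted in both directions against DMSO controls.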

[6] = molecular target: Heat shock factor protein 1 (Homo sapiens) (UniProt Q00613); assay: ATG_HSE_CIS: Attagene CIS-FACTORIAL HepG2 Assay for human Heat Shock Transcription Factor 1 (HSE) (AID 2282953); details: HepG2 HSE cis-reporter, Attagene RNA transcription; actives raise or lower the signal
Chain of Heat shock factor protein 1 (Homo sapiens) (Q00613 whole entry, looked up): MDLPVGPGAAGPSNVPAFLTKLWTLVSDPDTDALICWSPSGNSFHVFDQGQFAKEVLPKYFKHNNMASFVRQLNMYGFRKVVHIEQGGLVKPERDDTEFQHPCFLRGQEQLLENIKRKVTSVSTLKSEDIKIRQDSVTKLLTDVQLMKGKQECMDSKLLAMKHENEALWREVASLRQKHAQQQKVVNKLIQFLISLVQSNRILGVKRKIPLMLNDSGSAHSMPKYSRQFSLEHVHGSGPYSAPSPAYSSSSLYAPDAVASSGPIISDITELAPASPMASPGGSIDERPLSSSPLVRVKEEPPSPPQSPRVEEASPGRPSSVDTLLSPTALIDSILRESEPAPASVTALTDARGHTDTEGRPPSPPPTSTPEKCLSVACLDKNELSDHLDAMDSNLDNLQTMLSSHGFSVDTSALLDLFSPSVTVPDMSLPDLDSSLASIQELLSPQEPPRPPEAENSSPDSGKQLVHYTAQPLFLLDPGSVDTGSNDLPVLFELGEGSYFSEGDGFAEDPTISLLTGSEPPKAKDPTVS
Method in brief: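 After a 24 h incubation with test chemical, transfected HepG2 cells were harvested for RNA; reporter transcripts were measured by RT-PCR and capillary electrophoresis. Values reflect gain or loss of signal relative to DMSO.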

[7] = ATG_MRE_CIS: Attagene CIS-FACTORIAL HepG2 Assay for human Metal Responsive Element (MRE) (AID 2282954); details: HepG2 MRE cis-reporter transcription, Attagene multiplex; actives raise or lower the signal
Method in brief: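 Cells were transfected with cis-promoter reporter transcription units, then dosed for 24 h. RNA was reverse-transcribed, amplified, fluorescently labelled and resolved by capillary electrophoresis, and activity was fitted in both directions relative to DMSO.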

[8] = ATG_PBREM_CIS: Attagene CIS-FACTORIAL HepG2 Assay for human Phenobarbital-responsive Enhancer Module (PBREM) (AID 2282955); details: HepG2 PBREM cis-reporter, Attagene multiplexed transcription; actives raise or lower the signal
Method in brief: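 Reporter mRNA read by RT-PCR, 6-FAM primer extension, HpaI digestion and capillary electrophoresis. Transfected HepG2 cells, 24 h compound exposure. Gain or loss of signal fitted bidirectionally relative to DMSO baseline.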

[9] = molecular target: Paired box protein Pax-6 (Homo sapiens) (UniProt P26367); assay: ATG_Pax6_CIS: Attagene CIS-FACTORIAL HepG2 Assay for human Paired Box 6 (PAX6) (AID 2282956); details: HepG2 CIS-FACTORIAL PAX6 reporter transcription, RNA readout; actives raise or lower the signal
Chain of Paired box protein Pax-6 (Homo sapiens) (P26367 whole entry, looked up): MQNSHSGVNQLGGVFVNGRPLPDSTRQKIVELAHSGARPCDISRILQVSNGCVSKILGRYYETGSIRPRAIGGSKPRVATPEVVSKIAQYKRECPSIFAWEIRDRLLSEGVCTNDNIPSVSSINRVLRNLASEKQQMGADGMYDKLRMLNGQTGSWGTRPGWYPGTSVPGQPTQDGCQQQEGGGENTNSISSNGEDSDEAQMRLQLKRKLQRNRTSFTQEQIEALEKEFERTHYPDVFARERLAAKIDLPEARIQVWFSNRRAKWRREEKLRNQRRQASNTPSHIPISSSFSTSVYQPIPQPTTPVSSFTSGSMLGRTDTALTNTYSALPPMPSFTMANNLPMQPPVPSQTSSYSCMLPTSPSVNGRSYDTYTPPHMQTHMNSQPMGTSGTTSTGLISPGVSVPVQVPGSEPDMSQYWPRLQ
Method in brief: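 Read-out is reporter transcript level, measured by RT-PCR with fluorescent primer extension and capillary electrophoresis after 24 h dosing of transfected HepG2 cells. Activity in either direction fitted relative to DMSO control.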

[10] = ATG_PXRE_CIS: Attagene CIS-FACTORIAL HepG2 Assay for human Pregnane X Receptor Element (PXRE) (AID 2282957); details: HepG2 Attagene CIS-FACTORIAL PXRE reporter, mRNA; actives raise or lower the signal
Method in brief: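 Reporter transcripts under endogenous PXR-responsive cis-regulation quantified from total RNA of transfected HepG2 cells 24 h post-dosing, via RT-PCR with fluorescent primer extension and capillary electrophoresis. Gain or loss of signal fitted against DMSO baseline.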

[11] = ATG_PPRE_CIS: Attagene CIS-FACTORIAL HepG2 Assay for human Peroxisome Proliferator-activated Response Element (PPRE) (AID 2282958); details: HepG2 PPRE cis-element reporter, Attagene transcription factor profiling; actives raise or lower the signal
Method in brief: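 Read-out: fluorescent reporter mRNA fragments resolved by capillary electrophoresis after RT-PCR. HepG2 cells carried transiently transfected PPRE-driven cis reporter constructs and were dosed for 24 h; gain or loss of signal fitted relative to DMSO.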

[12] = ATG_RORE_CIS: Attagene CIS-FACTORIAL HepG2 Assay for human RAR-related Orphan Receptor Element (RORE) (AID 2282959); details: HepG2 Attagene cis-factorial RORE reporter, mRNA; actives raise or lower the signal
Method in brief: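 Readout: fluorescent reporter mRNA by RT-PCR plus capillary electrophoresis, 24 h after dosing transfected HepG2 cells. Endogenous transcription factor activity on a cis promoter element is measured. Gain or loss of signal fitted against DMSO.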

[13] = molecular target: Transcription factor Sp1 (Homo sapiens) (UniProt P08047); assay: ATG_Sp1_CIS: Attagene CIS-FACTORIAL HepG2 Assay for human Specificity Protein 1 (Sp1) (AID 2282961); details: HepG2 Sp1 cis-reporter transcription, actives raise or lower the signal
Chain of Transcription factor Sp1 (Homo sapiens) (P08047 whole entry, looked up): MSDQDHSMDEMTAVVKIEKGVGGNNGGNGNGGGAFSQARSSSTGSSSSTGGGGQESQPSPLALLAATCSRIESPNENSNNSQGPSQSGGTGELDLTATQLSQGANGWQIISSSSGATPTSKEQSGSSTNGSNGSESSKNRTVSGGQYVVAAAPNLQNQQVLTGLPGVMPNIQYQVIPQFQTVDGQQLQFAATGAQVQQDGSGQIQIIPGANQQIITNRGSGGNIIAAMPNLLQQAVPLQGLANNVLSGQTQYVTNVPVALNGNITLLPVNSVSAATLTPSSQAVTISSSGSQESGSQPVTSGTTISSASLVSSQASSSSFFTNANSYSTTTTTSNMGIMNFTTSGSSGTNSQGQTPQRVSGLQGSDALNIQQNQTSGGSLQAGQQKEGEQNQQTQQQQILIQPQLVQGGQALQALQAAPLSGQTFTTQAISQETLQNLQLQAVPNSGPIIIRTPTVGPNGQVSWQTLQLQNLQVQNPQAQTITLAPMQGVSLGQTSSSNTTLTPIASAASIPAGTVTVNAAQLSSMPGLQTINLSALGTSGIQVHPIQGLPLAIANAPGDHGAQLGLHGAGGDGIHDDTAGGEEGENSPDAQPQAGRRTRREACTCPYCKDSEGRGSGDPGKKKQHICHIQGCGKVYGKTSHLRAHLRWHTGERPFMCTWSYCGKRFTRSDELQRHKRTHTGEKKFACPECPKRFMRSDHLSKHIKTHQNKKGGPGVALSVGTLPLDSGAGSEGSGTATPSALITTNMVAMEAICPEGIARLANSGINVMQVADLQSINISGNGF
Method in brief: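 Read-out: fluorescence of 6-FAM-labeled, HpaI-digested RT-PCR products separated by capillary electrophoresis. HepG2 cells carried transfected cis-element reporter units and were exposed to chemicals for 24 h; gain or loss of signal fitted relative to DMSO.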

[14] = ATG_SREBP_CIS: Attagene CIS-FACTORIAL HepG2 Assay for human Sterol Regulatory Element Binding (SREBP) (AID 2282962); details: HepG2 Attagene cis-factorial SREBP reporter, mRNA; actives raise or lower the signal
Method in brief: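 Endogenous SREBP activity read as cis-element-driven reporter transcript in transiently transfected HepG2, 24 h post-dosing; quantified via RT-PCR plus capillary electrophoresis of fluorescent fragments. Gain or loss of signal fitted relative to DMSO baseline.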

[15] = molecular target: Signal transducer and activator of transcription 3 (Homo sapiens) (UniProt P40763); assay: ATG_STAT3_CIS: Attagene CIS-FACTORIAL HepG2 Assay for human Signal Transducer and Activator of Transcription 3 (STAT3) (AID 2282963); details: HepG2, Attagene cis-factorial STAT3 reporter transcription; actives raise or lower the signal
Chain of Signal transducer and activator of transcription 3 (Homo sapiens) (P40763 whole entry, looked up): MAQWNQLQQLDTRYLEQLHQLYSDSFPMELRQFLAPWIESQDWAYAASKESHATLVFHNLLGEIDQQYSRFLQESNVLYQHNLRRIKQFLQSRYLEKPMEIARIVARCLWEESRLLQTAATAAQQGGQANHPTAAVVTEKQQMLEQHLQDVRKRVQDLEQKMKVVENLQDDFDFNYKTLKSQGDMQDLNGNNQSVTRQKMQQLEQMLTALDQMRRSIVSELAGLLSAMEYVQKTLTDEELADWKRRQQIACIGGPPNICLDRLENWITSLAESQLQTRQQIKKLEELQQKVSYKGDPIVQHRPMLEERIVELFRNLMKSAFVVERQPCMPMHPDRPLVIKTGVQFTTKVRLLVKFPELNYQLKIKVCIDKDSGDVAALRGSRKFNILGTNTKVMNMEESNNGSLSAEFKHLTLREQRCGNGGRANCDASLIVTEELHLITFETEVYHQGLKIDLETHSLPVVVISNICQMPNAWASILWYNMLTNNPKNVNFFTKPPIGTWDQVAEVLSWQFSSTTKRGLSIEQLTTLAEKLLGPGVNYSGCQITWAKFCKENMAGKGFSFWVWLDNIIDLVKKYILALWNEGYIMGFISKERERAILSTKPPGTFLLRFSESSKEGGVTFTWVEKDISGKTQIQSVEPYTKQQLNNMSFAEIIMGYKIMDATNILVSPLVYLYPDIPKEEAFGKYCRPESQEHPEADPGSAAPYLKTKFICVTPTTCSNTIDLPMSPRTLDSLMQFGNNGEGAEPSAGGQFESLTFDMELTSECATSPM
Method in brief: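 HepG2, MRTU-transfected, 24 h dosing. RNA → RT → PCR → FAM label → HpaI → CE. Bidirectional fit vs DMSO.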

[16] = ATG_TA_CIS: Attagene CIS-FACTORIAL HepG2 Assay for human TA Basal Promoter (AID 2282964); details: HepG2 Attagene CIS-factorial TA basal promoter reporter; actives raise or lower the signal
Method in brief: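 Multiplexed mRNA reporter assay, HepG2, 24 h. Reporter cDNA amplified, 6-FAM primer-extended, HpaI-cut, CE-sized; DMSO = negative control and baseline.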

[17] = ATG_TCF_b_cat_CIS: Attagene CIS-FACTORIAL HepG2 Assay for human T-Cell-Factor with beta-catenin (TCF/b-cat) (AID 2282965); details: HepG2 TCF/beta-catenin cis-reporter transcription, actives raise or lower the signal
Method in brief: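 In this cis-format system, transfected HepG2 cells report endogenous transcription factor activity. Readout after 24 h exposure is reporter transcript abundance from RT-PCR and capillary electrophoresis, analysed for gain or loss of signal versus DMSO.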

[18] = molecular target: Hepatocyte nuclear factor 6 (Homo sapiens) (UniProt Q9UBC0); assay: ATG_HNF6_CIS: Attagene CIS-FACTORIAL HepG2 Assay for human Hepatocyte Nuclear Factor 6 (HNF6) (AID 2282952); details: HepG2 Attagene cis-factorial HNF6 reporter transcription; actives raise or lower the signal
Chain of Hepatocyte nuclear factor 6 (Homo sapiens) (Q9UBC0 whole entry, looked up): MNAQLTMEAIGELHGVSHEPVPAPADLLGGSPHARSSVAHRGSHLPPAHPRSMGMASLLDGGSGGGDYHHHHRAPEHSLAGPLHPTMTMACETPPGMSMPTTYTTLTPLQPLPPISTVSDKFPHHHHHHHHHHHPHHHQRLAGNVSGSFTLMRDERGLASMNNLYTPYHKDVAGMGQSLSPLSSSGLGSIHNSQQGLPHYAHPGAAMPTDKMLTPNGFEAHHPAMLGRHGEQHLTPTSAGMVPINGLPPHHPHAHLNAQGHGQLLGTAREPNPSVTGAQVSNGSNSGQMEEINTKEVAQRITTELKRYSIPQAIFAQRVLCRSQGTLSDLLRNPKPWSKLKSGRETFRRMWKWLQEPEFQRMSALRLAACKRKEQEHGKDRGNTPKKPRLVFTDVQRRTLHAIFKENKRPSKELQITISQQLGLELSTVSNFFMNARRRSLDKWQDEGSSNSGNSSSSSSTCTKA
Method in brief: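 Endogenous factor activity read in transiently transfected HepG2 via promoter-regulated reporter transcripts. RNA harvested 24 h post-dosing, reverse-transcribed, PCR-amplified, FAM-labelled, HpaI-digested and resolved by capillary electrophoresis; fitted in both directions against DMSO.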

[19] = ATG_Sox_CIS: Attagene CIS-FACTORIAL HepG2 Assay for human SRY-box transcription factor (SOX) (AID 2282960); details: HepG2 Attagene cis-factorial SOX reporter, mRNA; actives raise or lower the signal
Method in brief: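 Read-out: fluorescent RT-PCR products of SOX1-linked reporter transcripts resolved by capillary electrophoresis, fitted bidirectionally against DMSO. Transiently transfected HepG2 cells, 24 h after chemical exposure, endogenous transcription factor activity.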

[20] = ATG_M_32_CIS: Attagene CIS-FACTORIAL HepG2 Assay for M32 Transcription Factor (Internal Marker) (AID 2282949); details: HepG2 Attagene cis-factorial M32 reporter, mRNA; actives raise or lower the signal;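 further: background control marker of the multiplexed CIS panel rather than a real target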
Method in brief: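 HepG2 human liver cells transiently transfected with cis-promoter-driven multiple reporter transcription units, dosed 24 h. Reporter mRNA quantified by RT-PCR, FAM-labelled primer extension, HpaI digest and capillary electrophoresis; bidirectional fit versus DMSO baseline.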

Measured: AC50

CCCCCCCC[N+](C)(CCCCCCCC)CCCCCCCC
active: [5] 0.000753 µM | [7] 2.15 µM
not listed: [18] | [19] | [20]
inactive: all other assays above

O=[N+]([O-])C1(Br)COCOC1
active: [3] 52.5 µM | [6] 58.8 µM | [19] 51.9 µM | [13] 50.2 µM | [17] 55.7 µM
not listed: [7] | [10] | [11] | [16] | [20]
inactive: all other assays above

CCCCCc1ccc(Cl)cc1
active: [11] 25.9 µM | [13] 177 µM
not listed: [8] | [18] | [19]
inactive: all other assays above

CC=CCO
active: [10] 26.8 µM
not listed: [13] | [16] | [18]
inactive: all other assays above

CCCCCCCCO[C@@H]1O[C@H](CO)[C@@H](O)[C@H](O)[C@H]1O
not listed: [6] | [8] | [19]
inactive: all other assays above

CCCCCCCC(C)=O
not listed: [6] | [8] | [17] | [20]
inactive: all other assays above

NNC(=O)c1cccc(C(=O)NN)c1
not listed: [3] | [10]
inactive: all other assays above

C#CC1(O)CC[C@H]2[C@@H]3CCC4=CCCC[C@@H]4[C@H]3CC[C@@]21C (stereo not given in full)
active: [1] 0.849 µM | [18] 55.3 µM | [10] 2.58 µM | [11] 33.4 µM | [12] 41.7 µM | [14] 27.4 µM | [16] 16.7 µM | [17] 33.4 µM
not listed: [2] | [8] | [19]
inactive: all other assays above

C(=CC=Nc1ccccc1)C=CNc1ccccc1
active: [10] 32.3 µM
not listed: [2]
inactive: all other assays above

O=C(O)CC(C(=O)O)C(CC(=O)O)C(=O)O (stereo not given)
not listed: [3] | [7] | [12] | [17]
inactive: all other assays above

COC(=O)C1=C(C)NC(C)=C(C(=O)OCC(C)C)C1c1ccccc1[N+](=O)[O-] (stereo not given)
active: [5] 18 µM
not listed: [3] | [6] | [7] | [10] | [11] | [12] | [13]
inactive: all other assays above

CC(=O)[C@@]1(O)CC[C@H]2[C@@H]3C[C@H](C)C4=CC(=O)C=C[C@]4(C)[C@@]3(F)[C@@H](O)C[C@@]21C
active: [2] 0.0821 µM
not listed: [3] | [12]
inactive: all other assays above

O=[N+]([O-])c1ccc(CO)cc1
active: [10] 5.54 µM
not listed: [2] | [8]
inactive: all other assays above

CCCCC(CC)CCC(CC(C)C)OS(=O)(=O)O (stereo not given)
active: [10] 27.2 µM
not listed: [2] | [7] | [11]
inactive: all other assays above
